Source: PubChem BioAssay (National Center for Advancing Translational Sciences (NCATS))
JMJD2A Tudor inh: qHTS Assay for Inhibitors of JMJD2A-Tudor Domain; Lysine-specific demethylase 4A (Homo sapiens), O75164; AlphaScreen JMJD2A-Tudor / H3K4me3 peptide binding; Potency, µM (titrated, usually from 114 µM), inactives show at the highest dose activity change, negative = inhibition, actives largely listed as inhibitors; 390,000 compounds, 4.4% hits; also: % is scaled to controls: 0 for no effect and ±100 for the full control effect; nearly all actives have a fitted effect of over 50% in size
HP1b binding inh: HTS for Inhibitors of HP1-beta Chromodomain Interactions with Methylated Histone Tails; Chromobox protein homolog 1 (Homo sapiens), P83916; Potency, µM (doses to about 114 µM), inactives show top-dose activity change, negative = inhibition, usual class: inhibitors; 390,000 compounds, 0.56% hits; AlphaScreen HP1-beta / biotin-H3K9me3 peptide binding; also: nearly all actives have a fitted effect of over 70% in size
Target sequence (P83916 whole entry, looked up): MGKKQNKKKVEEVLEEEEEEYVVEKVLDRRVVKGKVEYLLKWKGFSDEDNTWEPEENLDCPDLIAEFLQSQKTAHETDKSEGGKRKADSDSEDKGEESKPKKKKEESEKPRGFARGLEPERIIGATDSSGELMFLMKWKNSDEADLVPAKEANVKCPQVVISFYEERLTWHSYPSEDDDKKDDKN
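HP1-beta protein (50 nM final) preincubated 30 min at room temperature with biotinylated H3(1-18)K9me3 peptide (50 nM) in PBS pH 7.4, 0.01% Tween-20, then compound added for 30 min. AlphaScreen streptavidin donor/nickel chelate acceptor beads (10 ug/mL final), 30 min dark, luminescence read.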
G9a block: qHTS Assay for Inhibitors of Histone Lysine Methyltransferase G9a | Histone-lysine N-methyltransferase EHMT2 (Homo sapiens), Q96KQ7 | Potency, µM (doses to about 102 µM), inactives show top-dose activity, negative = inhibition, hits mostly inhibitors | AID 504332, 2011 | G9a H3K9 monomethylation, AlphaScreen, 2 h | 350,000 compounds, 8.8% hits; also: % is scaled to controls: 0 for no effect and ±100 for the full control effect; nearly all actives have a fitted effect of over 75% in size
Target sequence (Q96KQ7 913-1193 limits assumed): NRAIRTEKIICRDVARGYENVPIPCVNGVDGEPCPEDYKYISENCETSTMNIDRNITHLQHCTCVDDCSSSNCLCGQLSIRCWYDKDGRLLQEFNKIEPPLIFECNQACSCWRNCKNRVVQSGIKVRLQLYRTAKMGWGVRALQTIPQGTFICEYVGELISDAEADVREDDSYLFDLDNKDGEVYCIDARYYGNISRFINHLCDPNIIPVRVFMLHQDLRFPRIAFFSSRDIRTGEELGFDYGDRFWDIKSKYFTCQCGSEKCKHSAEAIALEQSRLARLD
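Enzyme 20 nM + cpd, 15 min RT; add b-H3K9 pep 500 nM / SAM 20 uM; 2 h RT; anti-H3K9me1 Ab 0.5 ug/mL + SA donor / anti-rabbit acceptor beads 20 ug/mL each, 10 min; AlphaScreen read.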
Sfp PPTase inh: qHTS Assay for Inhibitors of Bacillus subtilis Sfp phosphopantetheinyl transferase (PPTase) | Biochemical Sfp PPTase activity, qHTS | Potency, µM, inactives show largest response in the series, negative = inhibition, most hits filed as inhibitors | 310,000 compounds, 3.5% hits;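 also: the enzyme is Sfp with the accession as filed and its product quenches rhodamine fluorescence; 0% = enzyme reaction without inhibitor and -100% = no enzyme wells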
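Compounds were incubated with enzyme (final 15 nM) for 15 min at room temperature before substrate addition started the reaction. Fluorescence at 525 nm excitation, 598 nm emission was recorded immediately and after 30 minutes.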
BAZ2B block: qHTS Assay for Inhibitors of BAZ2B; 360,000 compounds, 4.4% hits; AlphaScreen BAZ2B-H3K14Ac peptide displacement; Potency, µM (top dose mostly 114 µM), without a hit: top-dose activity change, negative = inhibition, usual class: inhibitors; Bromodomain adjacent to zinc finger domain protein 2B (Homo sapiens), Q9UIF8; also: % is scaled to controls: 0 for no effect and ±100 for the full control effect; nearly all actives have a fitted effect of over 60% in size
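Inhibition is scored as reduced AlphaScreen emission. The BAZ2B/b-H3(5-23)K14Ac complex (50 nM each) in PBS pH 7.4, 0.01% Tween-20 meets compound (up to 110 uM) for 30 min at RT before bead addition.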
PLK1 PBD inh: qHTS for Inhibitors of PLK1-PDB (polo-like kinase 1 - polo-box domain): Primary Screen | Potency, µM, without a hit: max response, negative = inhibition, usual class: inhibitors | Serine/threonine-protein kinase PLK1 (Homo sapiens), P53350 | 360,000 compounds, 2.8% hits | Plk1 PBD binding of FITC phosphopeptide, fluorescence polarization; also: series mostly up to about 57 µM; % is scaled to controls: 0 for no effect and ±100 for the full control effect; nearly all actives have a fitted effect of over 65% in size
The depositor's hits bear a star; ? = inconclusive; nt = no result shown; ! = not confirmed by another sample; [ ] = another dose, or the depositor's remark. This is a sample that favours compounds with a hit; in the whole collection about 12% have one here. Calls follow the shape of the dose curve; as a rule, active = well fitted curve in the direction sought with a large enough effect; inconclusive = small, poorly fitted or top-dose-only effect, or another doubt; inactive = no such curve, though single readings can be large; an effect the other way counts as inactive or inconclusive. Potency is read from the fitted curve at half-maximal effect.

SMILES | JMJD2A Tudor inh | HP1b binding inh | G9a block | Sfp PPTase inh | BAZ2B block | PLK1 PBD inh
Clc1ccccc1CN1CCN(c2ccccc2Cl)CC1 | 5.6µM* | ? | 13µM* | -18% | 35µM* | -10%
O=C1c2ccccc2C(=O)c2c1ccc1c(=O)n(-c3ccccc3)[nH]c21 | -21% | -6% | 3.2µM* | 2% | -26% | 8%
Cc1cc(-c2ccc(C)c(S(=O)(=O)N3CCOc4ccc(Cl)cc43)c2)on1 | -10% | 64% | 24%[59 µM] | nt | 33% | nt
CCc1ccccc1N1C(=O)NC(=O)/C(=C\c2cc(C)n(C)c2C)C1=O | -15% | ? | 9%[59 µM] | 3% | -4% | -15%
C=CCc1cc(C=C2C(=O)N(C)C(=O)N(C)C2=O)cc(OCC)c1OCc1ccccc1 | ? | 290% | 3% | 32µM* | 3% | 7.5µM*
N#CC(C#N)=NNc1cccc(Cl)c1 | nt | nt | nt | 56µM* | nt | nt
N#C/C(=C\c1cccc(O)c1)C(=O)O | nt | nt | nt | -12% | nt | nt
COc1ccc(-n2c(O)c(/C=C3\C=Nc4ccc(Br)cc43)c(=O)[nH]c2=O)cc1 | -13% | 9% | -15% | -19% | -12% | 1.1µM*
CCN1CCN(c2cc(N3CCCC3)c(F)cc2[N+](=O)[O-])CC1 | -34% | -13% | 45µM* | -13% | -38% | -5%
CCC1(CC)C(=O)N(Cc2ccccc2)C(=O)N(Cc2ccccc2)C1=O | 60% | 83% | 23% | 1% | 37% | -7%
CCN(CC)C(=O)c1ccc2c(c1)C1C(Cl)C(Sc3ccccc3[N+](=O)[O-])CC1C(C(=O)O)N2 (stereo not given) | ? | 11µM* | 7.9µM* | 45µM* | 20µM* | 6.7µM*
CC1CN=C(Nc2ccc(N(C)C)cc2)S1 (stereo not given) | 40µM* | -34% | 35µM* | 9% | ? | -12%
CCCCC/C=C\C/C=C\C/C=C\C/C=C\CCCC(=O)NC1CC1 | nt | nt | 69%[59 µM] | -10% | nt | nt
CN1CCN(Cc2nc3ccccc3n2C)CC1 | -3% | 35% | ? | 8% | -3% | 0%
C[C@H](CO)N1C[C@H](C)[C@@H](CN(C)C(=O)Oc2ccccc2)OCc2cnnn2CCCC1=O | nt | nt | nt | nt | nt | -11%
Cc1cc(C)c(N=Cc2c(O)[nH]c(=O)[nH]c2=O)c(C)c1 | -5% | 51% | 6% | 1% | 5% | -3%
CC1CCC(NCC(O)c2ccccc2)CC1 (stereo not given) | -13% | 37% | 7% | 16% | -3% | -2%
CC(C)(C)c1cc(C=C(C#N)C#N)cc(C(C)(C)C)c1O | 3% | 18% | 13µM* | 56µM* | ? | -6%
C[C@H](CCC(=O)O)[C@H]1CC[C@@H]2[C@H]3CC[C@H]4C[C@@H](O)CC[C@@]4(C)[C@H]3CC[C@]21C | nt | nt | 17%[21.5 µM] | 32% | nt | nt
CC([C@H](O)c1ccccc1)N(C)C (stereo not given in full) | nt | nt | ? | 18% | nt | nt
S=C(NCCc1ccccc1)N1Cc2cc(N3CCCCC3)ccc2-n2nncc2C1 | nt | nt | nt | nt | nt | 5%
CC1(C)C(=O)[C@@H]2OC2[C@@]2(C)C1CC(O)[C@]1(C)C2CC[C@@]2(C)C(c3ccoc3)OC(=O)C3OC312 (stereo not given in full) | nt | nt | nt | -11% | nt | nt
O=C(NCCSc1c(-c2ccccc2)[nH]c2ccccc12)c1ccc(S(=O)(=O)N2CCOCC2)cc1 | -18% | 23% | ? | nt | -14% | nt
COP(=S)(OC)Oc1ccc(Sc2ccc(OP(=S)(OC)OC)cc2)cc1 | 113% | 139% | ? | 40µM* | nt | ?
COc1ccc(Cn2c(=O)oc3ccc(C)cc32)cc1OC | -10% | 65% | 10%[12.7 µM] | 18% | -2% | -8%
SMILES | JMJD2A Tudor inh | HP1b binding inh | G9a block | Sfp PPTase inh | BAZ2B block | PLK1 PBD inh
O=[N+]([O-])c1cc(Cl)c(O)c(-[n+]2c(-c3ccccc3)cc(-c3ccccc3)cc2-c2ccccc2)c1 | ? | 5% | 50µM* | -5% | ? | 1%
O=C(O)C(O)(c1ccccc1)C1CCCC1 (stereo not given) | 1% | 46% | 25µM* | 8% | ? | 0%
Fc1ccc(C(OCCN2CCCC2)c2ccc(Br)cc2)cc1 (stereo not given) | 5% | 46% | -9%[59 µM] | 40µM* | 0% | -4%
COC(=O)N(c1ccccc1)P1(=S)OCCO1 | ? | -22% | 46%[59 µM] | 5.6µM* | 55% | 12µM*
O=c1c2ccccc2nc(/C=C/c2ccccc2)n1-c1ccc(O)cc1 | -22% | 1% | 5% | 11% | -21% | -10%
O=c1[nH]c(=S)n(-c2ccc(F)cc2)c(O)c1/C=N/N1CCOCC1 | 8% | 39% | 45µM* | 4% | ? | 5%
COc1ccc(O)c(CN2CCCC(C(=O)c3sccc3C)C2)c1 (stereo not given) | -28%[57.1 µM] | -22% | 50µM* | 4% | ? | -11%
COc1ccc(OCCOc2cccc(C=C3C(=O)NC(=O)NC3=O)c2)cc1 | nt | nt | ? | -86% | -36% | nt
CCc1ccc(OCC(=O)N2CCN(CCc3ccccn3)CC2)cc1 | -14% | 43% | -3%[59 µM] | nt | -4% | nt
Cn1cc(P(=S)(c2ccccc2)c2ccccc2)c2ccccc21 | -12% | nt | nt | nt | nt | nt
Cc1ccc(-n2c(O)c(C=NCc3ccccn3)c(=O)[nH]c2=S)cc1 | 3% | 58% | nt | -17% | -13% | -5%
O=[N+]([O-])c1c(Cl)cccc1-c1c[nH]cc1Cl | nt | nt | ? | -3% | nt | nt
N[C@H]1C[C@H]1c1ccccc1 | nt | nt | -43%[12.7 µM] | 10% | nt | nt
O=C1NC(c2cccnc2)Nc2sc3c(c21)CCCC3 (stereo not given) | -26% | 49% | ? | -23% | 9% | ?
C=CCNC(=S)/N=C/c1c(O)[nH]c(=O)[nH]c1=O | -3% | 21% | nt | 45µM* | 8% | -10%
O=C(CNC(=O)OCc1ccccc1)Nc1ccc(Br)cc1C(=O)c1ccccc1Cl | -4% | 7% | 10% | 28µM* | 10% | 2%
